From the supplement of paper PMC12669032
Several values for one entry are separate records, joined by “and”; a condition that tells them apart may be missing. Identical values can stand only once. Unmarked numbers belong to inactive results.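 Rule for the calls: active = AUC reduced over 20% with Padj below 0.05 in at least 2 of 3 replicates; inactive = otherwise.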

Columns and labels:
[1] = system: Roseburia intestinalis; test: growth AUC relative to DMSO control (median of replicates) (fraction); higher = more growth (less inhibition), active = hit call of the paper; details: 20 µM; 24 h
Method in brief: (§1)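 Area under the growth curve was normalised to the plate median of solvent-only wells, except on the industrial chemical plate, where row and column medians were used. Curves came from gut bacterial monocultures grown anaerobically at 37 °C in mGAM with 20 µM compound (1% DMSO), starting at OD600 0.05 and read at OD600 every hour for 24 h. The minimum OD of each curve was set to 0, and values are medians of three biological replicates grown on separate days.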

[2] = system: Streptococcus salivarius; test: as above; details: 20 µM; 24 h
Method in brief: as §1

Structure (SMILES) | growth AUC [1] | growth AUC [2]
OC(c1ccc(Cl)cc1)(c1cncnc1)c1ccccc1Cl (configuration not stated) | 1 | 0.939
C#CCOS(=O)OC1CCCCC1Oc1ccc(C(C)(C)C)cc1 (mixture of isomers) | 0.956 | 1.03
CO/C=C(/C(=O)OC)c1ccccc1COc1cccc(C(F)(F)F)n1 | 0.989 | 0.999
O=C(O)c1ccccc1C(=O)Nc1cccc2ccccc12 | 0.993 | 0.932
CO/C=C(/C(=O)OC)c1ccccc1Oc1cc(Oc2ccccc2C#N)ncn1 | 0.961 | 0.991
CCOC(=O)CC(SP(=O)(OC)OC)C(=O)OCC (configuration not stated) | 0.997 | 1.01
CNC(=O)Oc1cc(C)c(S(C)(=O)=O)c(C)c1 | 0.967 | 0.945
O=S(=O)(c1ccccc1)c1ccccc1 | 0.956 | 0.943
C=CCC1=C(C)C(OC(=O)C2C(C=C(C)C)C2(C)C)CC1=O (configuration not stated) | 0.968 | 0.986
CCS(=O)Cc1ccccc1OC(=O)NC (configuration not stated) | 1.02 | 0.987
CC(C)c1ccc(NC(=O)N(C)C)cc1 | 0.95 | 0.956
O=[N+]([O-])c1c(Cl)c(Cl)c(Cl)c(Cl)c1Cl | 0.993 | 1
CCOP(=O)(NC(C)C)Oc1ccc(S(C)(=O)=O)c(C)c1 (configuration not stated) | 1.09 | 0.999
CNC(=O)O/N=C/C(C)(C)S(C)=O (configuration not stated) | 0.994 | 1.01
Cc1ccc(NC(=O)c2snnc2C)cc1Cl | 0.925 | 0.962
CCOP(=O)(SC(C)CC)SC(C)CC (configuration not stated) | 1.01 | 1.01
CCOC(=O)OC1=C(c2cc(C)ccc2C)C(=O)NC12CCC(OC)CC2 (configuration not stated) | 0.995 | 0.987
CC(C)N(C)S(=O)(=O)NC(=O)c1cc(-n2c(=O)cc(C(F)(F)F)n(C)c2=O)c(F)cc1Cl | 1.03 | 0.998
O=C(O)C1(O)c2ccccc2-c2ccc(Cl)cc21 (configuration not stated) | 0.991 | 0.982
CN(C)C(CSS(=O)(=O)[O-])CSS(=O)(=O)[O-].[Na+].[Na+] | 1.24 | 0.961
CNC(=O)N(C)c1nnc(C(C)(C)C)s1 | 1.03 | 0.959
CCCCOC(=O)N(C)SN(C)C(=O)Oc1cccc2c1OC(C)(C)C2 | 0.992 | 1.02
CC(=O)O.CCCCCCCCCCCCN=C(N)N | 0.805 | 1.03
CCOP(=O)(OCC)OCC | 1.07 | 0.994
COc1cc(C)c(C(=O)c2c(OC)ccc(Br)c2C)c(OC)c1OC | 0.989 | 1.01
COP(=O)(OC)OC(Br)C(Cl)(Cl)Br (configuration not stated) | 1.01 | 0.956
CN(C)C1CSSSC1.O=C(O)C(=O)O | 1.2 | 0.994

Structure (SMILES) | growth AUC [1] | growth AUC [2]
COP(=S)(OC)Oc1c(Cl)cc(C)cc1Cl | 0.912 | 0.972
COP(=S)(OC)Oc1ccc(S(N)(=O)=O)cc1 | 1.03 | 0.985
CN(C)C(=S)[S-].CN(C)C(=S)[S-].[Zn+2] | 0.792 | 0.925
CCCCCCCCCCCCC1=C(OC(C)=O)C(=O)c2ccccc2C1=O | 0.772 | 0.957
COCc1c(F)c(F)c(COC(=O)[C@@H]2[C@@H](C=C(Cl)Cl)C2(C)C)c(F)c1F | 0.979 | 0.986
CCNc1nc(NC(C)C)[nH]c(=O)n1 | 1.04 | 1.02
CCOP(=S)(OCC)Oc1nc(Cl)n(C(C)C)n1 | 1.02 | 1
ClC1C(Cl)C(Cl)C(Cl)C(Cl)C1Cl (configuration not stated) | 1.03 and 1.04 and 0.953 | –
O=C(O)CCl | 0.962 | 0.979
CC(=O)CC(c1ccc(Cl)cc1)c1c(O)c2ccccc2oc1=O (configuration not stated) | 1.04 | 0.987
CSc1nc(N=[N+]=[N-])nc(NC(C)C)n1 | 1.1 | 1.07
O=NN(CCO)CCO | 0.971 | 0.986
CCOP(=S)(OCC)Oc1cc(C)nc(N(CC)CC)n1 | 0.941 | 1
COP(=S)(OC)Oc1cc(Cl)c(Cl)cc1Cl | 0.966 | 0.994
CC(COc1ccc(Oc2ccccc2)cc1)Oc1ccccn1 (configuration not stated) | 0.94 | 1.01
CNC(=O)c1cc(C#N)cc(C)c1NC(=O)c1cc(Br)nn1-c1ncccc1Cl | 0.961 | 1.04
CCN(CC)C(=S)[S-].O.O.O.[Na+] | 0.894 | 1.03
CC(C)=NOCCOC(=O)[C@@H](C)Oc1ccc(Oc2cnc3cc(Cl)ccc3n2)cc1 | 1.05 | 0.966
COP(=S)(OC)Oc1ccc(S(C)(=O)=O)c(C)c1 | 0.985 | 0.972
CN(C)C(=O)Nc1cccc(OC(=O)NC(C)(C)C)c1 | 1.05 | 0.975
COP(=O)(OC)Oc1ccc(SC)c(C)c1 | 1.02 | 1
CCCCC(C#N)(Cn1cncn1)c1ccc(Cl)cc1 (configuration not stated) | 0.94 | 0.993
O=S1OCC2C(CO1)C1(Cl)C(Cl)=C(Cl)C2(Cl)C1(Cl)Cl (configuration not stated) | 0.988 | 0.977
CCC/C(=N\OCC)C1=C(O)CC(CC(C)SCC)CC1=O (configuration not stated) | 1 | 1.01
CNC(=O)Oc1cccc2c1OC(C)(C)O2 | 1.01 | 1
Clc1ccccc1-c1nnc(-c2ccccc2Cl)nn1 | 1.1 | 0.984
CN(C)C(=O)Nc1ccc(Cl)cc1 | 0.979 | 0.971

Structure (SMILES) | growth AUC [1] | growth AUC [2]
O=c1[nH]c2c(c(=O)n1C1CCCCC1)CCC2 | 0.982 | 0.998
CCc1nn(C)c(C(=O)NCc2ccc(C(C)(C)C)cc2)c1Cl | 0.96 | 0.906
CO/N=C(/C(=O)OC)c1ccccc1CO/N=C(\C)c1cccc(C(F)(F)F)c1 | 1.06 | 0.998
O=C(O)C(F)(F)C(F)(F)C(F)(F)C(F)(F)C(F)(F)C(F)(F)C(F)(F)F | 1 | 1.01
O=C(NC(=O)c1c(F)cccc1F)Nc1cc(Cl)c(OC(F)(F)C(F)F)c(Cl)c1 | 0.977 | 0.962
CC1=C(C(=O)Nc2ccccc2)S(=O)(=O)CCO1 | 0.989 | 0.979
O=[N+]([O-])NC1=NCOCN1Cc1cnc(Cl)s1 | 0.941 | 0.85
N#Cc1c(Cl)c(Cl)c(Cl)c(C#N)c1Cl | 0.939 | 0.88
O=[N+]([O-])/N=C1\NCCN1Cc1ccc(Cl)nc1 | 0.955 | 0.97
Cc1cc(C(F)(C(F)(F)F)C(F)(F)F)ccc1NC(=O)c1cccc(I)c1C(=O)NC(C)(C)CS(C)(=O)=O | 1.67 | 0.919
Oc1cc(Cl)c(Cl)cc1Cl | 0.906 | 0.95
O=C(O)c1ccc(Cl)nc1 | 1.16 | 0.973
CCOc1nc(NC)nc(NC(=O)NS(=O)(=O)c2ccccc2C(=O)OC)n1 | 0.992 | 1.03
Oc1c(Cl)c(Cl)cc(Cl)c1Cl | 0.978 | 0.869
CC(C)N1C(=O)N(c2ccccc2)CSC1=NC(C)(C)C | 1.02 | 0.953
CCCCOCN(C(=O)CCl)c1c(CC)cccc1CC | 0.97 | 0.915
C=CCN(CC=C)C(=O)C(Cl)Cl | 1 | 0.99
CC1(C)OC(c2ccco2)CN1C(=O)C(Cl)Cl (configuration not stated) | 1.03 | 1.01
ClC1=C(Cl)C2(Cl)C3COCC3C1(Cl)C2(Cl)Cl (configuration not stated) | 1.08 | 0.915
COC(=O)C(Cl)Cl | 0.918 | 0.985
N#Cc1c[nH]cc1-c1cccc2c1OC(F)(F)O2 | 1.07 | 0.962
C[C@H]1[C@H](c2ccc(Cl)cc2)SC(=O)N1C(=O)NC1CCCCC1 | 0.922 | 0.985
Clc1cccc(C(Cl)(Cl)Cl)n1 | 1 | 0.959
COCc1cnc(C2=NC(C)(C(C)C)C(=O)N2)c(C(=O)O)c1 (configuration not stated) | 0.978 | 0.977
COc1c(Cl)ccc(Cl)c1Cl | 1.01 | 0.952
